Reference: PubChem BioAssay (NCATS)
Inconclusive results are not listed. Where a call stands in place of a potency, no number is given. A number with no mark means an inactive call. Active and inactive are the calls of the source. The call rests on the fitted dose curve.

Assay: Primary qHTS for Vero E6 cytotoxicity: counterscreen for inhibitors of SARS-S pseudo-typed particle cell entry (AID 1479150)
Details: cell viability; series mostly up to 57.1 µM
Potency means the concentration at half of the fitted maximal effect.

Structure (SMILES) | Potency | activity change, negative = cytotoxicity | outcome
C[C@H](N)C(=O)N[C@@H](C)C(=O)NC1[C@H]2CN(c3nc4c(cc3F)c(=O)c(C(=O)O)cn4-c3ccc(F)cc3F)C[C@@H]12 (stereo partly drawn) | inactive |  | 
CC(C)(C)C(=O)OCOC(=O)[C@@H]1N2C(=O)[C@@H](NC(=O)[C@H](N)c3ccccc3)[C@H]2SC1(C)C | inactive |  | 
C[C@]12CC[C@@H]3c4ccc(O)cc4CC[C@H]3[C@@H]1C[C@@H](O)[C@@H]2O | inactive |  | 
COc1ccccc1N1CCN(CCCNc2cc(=O)n(C)c(=O)n2C)CC1 | inactive |  | 
CO/N=C(/C(=O)N[C@@H]1C(=O)N2C(C(=O)O)=C(Cn3nnc(C)n3)CS[C@H]12)c1csc(N)n1 | inactive |  | 
CCCCC/C=C\C/C=C\CCCCCCCC(=O)NC(C)c1ccccc1 (stereo not drawn) | inactive |  | 
CC(C)C(=O)OCc1cccc(OC(=O)[C@@H]2N3C(=O)[C@@H](NC(=O)Cc4ccccc4)[C@H]3SC2(C)C)c1 | inactive |  | 
CC1=C(CC(=O)O)c2cc(F)ccc2/C1=C\c1ccc(S(C)=O)cc1 (stereo not drawn) | inactive |  | 
CC(C(=O)O)c1ccc(CC2CCCC2=O)cc1 (stereo not drawn) | inactive |  | 
FC(F)(F)C(Cl)Br (stereo not drawn) | inactive |  | 
NC(=O)CC[C@@H](N)C(=O)O | inactive |  | 
CC(C)(C)C(=O)C(Oc1ccc(Cl)cc1)n1ccnc1 (stereo not drawn) | inactive |  | 
CC(=O)Oc1ccc(C(=C2CCCCC2)c2ccc(OC(C)=O)cc2)cc1 | inactive |  | 
CCCCOc1ccc(CC(=O)NO)cc1 | inactive |  | 
Cc1c(F)cc2c(=O)c(C(=O)O)cn3c2c1CCC3C (stereo not drawn) | inactive |  | 
O=Cc1ccccc1C=O | inactive |  | 
Oc1cccc(-c2c3nc(c(-c4cccc(O)c4)c4ccc([nH]4)c(-c4cccc(O)c4)c4nc(c(-c5cccc(O)c5)c5ccc2[nH]5)CC4)C=C3)c1 | inactive |  | 
Cc1ccc2c(Cl)cc(Cl)c(O)c2n1 | inactive |  | 
C#C[C@]1(O)CC[C@H]2[C@@H]3CCc4cc(OC)ccc4[C@H]3CC[C@@]21C | inactive |  | 

Structure (SMILES) | Potency | activity change, negative = cytotoxicity | outcome
CN(C)C(=S)SC(=S)N(C)C | 2820 nM (active) |  | 
CCCCCC1Nc2cc(C(F)(F)F)c(S(N)(=O)=O)cc2S(=O)(=O)N1 (stereo not drawn) | inactive |  | 
Oc1ccc(CCNCCCCCCNCCc2ccccc2)cc1O | inactive |  | 
CC1(C)O[C@@H]2C[C@H]3[C@@H]4CCC5=CC(=O)CC[C@]5(C)[C@@]4(F)[C@@H](O)C[C@]3(C)[C@]2(C(=O)CCl)O1 | inactive |  | 
CC(=O)OC[C@H]1O[C@@](COC(C)=O)(O[C@H]2O[C@H](COC(C)=O)[C@@H](OC(C)=O)[C@H](OC(C)=O)[C@H]2OC(C)=O)[C@@H](OC(C)=O)[C@@H]1OC(C)=O | inactive |  | 
N[C@@H](CSSC[C@H](N)C(=O)O)C(=O)O |  | 4.84% [at 0.573 µM] | 
Cc1cc(O)c(C(C)C)cc1Cl | inactive |  | 
CCCc1ncc(C[n+]2ccccc2C)c(N)n1 | inactive |  | 
CCCCC(=O)O[C@]1(C(=O)CO)[C@@H](C)C[C@H]2[C@@H]3CCC4=CC(=O)C=C[C@]4(C)[C@@]3(F)[C@@H](O)C[C@@]21C | inactive |  | 
NC(CSCC(=O)O)C(=O)O (stereo not drawn) | inactive |  | 
C/C(=C(\CCOP(=O)(O)O)SC(=O)c1ccccc1)N(C=O)Cc1cnc(C)nc1N |  |  | inactive [at 5.34 µM]
CC1(C)OC[C@@H](COC(=O)CCc2ccc(OC[C@@H](O)CNCCNC(=O)N3CCOCC3)cc2)O1 | inactive |  | 
NS(=O)(=O)c1cc2c(cc1Cl)NC(CSCc1ccccc1)=NS2(=O)=O | inactive |  | 
O=c1ccc2ccccc2o1 | inactive |  | 
CCN1CCCC(OC(=O)C(c2ccccc2)c2ccccc2)C1 (stereo not drawn) | inactive |  | 
COc1ccc2c(c1OC)C(=O)O[C@@H]2[C@H]1c2c(cc3c(c2OC)OCO3)CCN1C | inactive |  | 
C[C@H]1NCc2cc(-c3ccc4c(=O)c(C(=O)O)cn(C5CC5)c4c3OC(F)F)ccc21 | inactive |  | 
C[C@]12C=CC(=O)C=C1CC[C@H]1[C@@H]3C[C@@H](O)[C@](O)(C(=O)CO)[C@@]3(C)C[C@H](O)[C@@]12F | inactive |  | 
CSc1ccc(C(=O)c2[nH]c(=O)[nH]c2C)cc1 | inactive |  | 
